Reference: PubChem BioAssay (EPA / NIEHS)
Records with an inconclusive call do not appear. Activity calls are given as the source filed them. Rule for the calls: active = hit-call score of the fitted dose curve at least 0.9, where 1 is the maximum; inconclusive = response in the unintended direction; inactive = score below 0.9.

Each compound was assayed against Cellular tumor antigen p53 (Homo sapiens) (UniProt P04637) (assay: TOX21_p53_BLA_p5_ratio: Tox21 HCT-116 p53 Agonism Beta-lactamase Assay, Ratio, Phase 5 (AID 2283599)).
Cellular tumor antigen p53 (Homo sapiens), sequence (P04637 whole entry, looked up, the tested form may be a part): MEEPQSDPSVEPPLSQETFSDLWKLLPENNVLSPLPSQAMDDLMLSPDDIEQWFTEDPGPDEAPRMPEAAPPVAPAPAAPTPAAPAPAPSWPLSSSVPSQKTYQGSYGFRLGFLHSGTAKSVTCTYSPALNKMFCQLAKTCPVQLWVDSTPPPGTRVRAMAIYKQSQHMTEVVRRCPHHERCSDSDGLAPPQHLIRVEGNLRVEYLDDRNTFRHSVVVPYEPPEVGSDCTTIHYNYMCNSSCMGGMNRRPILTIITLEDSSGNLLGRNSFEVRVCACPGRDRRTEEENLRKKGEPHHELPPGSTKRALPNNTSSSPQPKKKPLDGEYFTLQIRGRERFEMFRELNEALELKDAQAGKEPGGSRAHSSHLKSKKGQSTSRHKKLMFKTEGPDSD
Description: TOX21_p53_BLA_p5 is a cell-based, single-readout assay that uses HCT116, a human intestinal cell line, […] in a 1536-well plate.TOX21_p53_BLA_p5_ratio is an assay readout measuring reporter gene via receptor activity and designed using inducible reporter (beta lactamase induction) detected with GAL4 b-lactamase reporter gene. The signal is derived from the ratio of cleaved (ch2) to uncleaved (ch1) reporter gene substrate used as the measure of target activity.Data from the assay component TOX21_p53_BLA_p5_ratio was analyzed into 1 assay endpoint. This assay endpoint, TOX21_p53_BLA_p5_ratio, was analyzed in the positive analysis fitting direction relative to DMSO as the negative control and baseline of activity. Using a type of inducible reporter, gain-of-signal activity can be used to understand changes in the reporter gene as they relate to the gene TP53. Furthermore, this assay endpoint can be referred to as a primary readout, because this assay has produced multiple assay endpoints and this ratio serves a reporter gene function to understand target activity. To generalize the intended target to other relatable targets, this assay endpoint is annotated to the DNA binding intended target family, where the subfamily is tumor suppressor.
Thawing Method: Place 14 mL of pre-warmed thaw medium into a 15 mL of conical tub. Remove the vial of cells to be thawed from liquid nitrogen and thaw rapidly by placing at 37C in a water bath with gentle agitation for 1-2 minutes. Decontaminate the vial by wiping with 70% ethanol before opening in a biological safety cabinet. Transfer the vial contents drop-wise into 14 mL of thaw medium in a sterile 15-mL conical tub. Centrifuge cells at 900 rpm for 4 minutes and resuspend in thaw medium. Transfer contents to the T75 tissue culture flask containing Thaw Medium and place flask in a humidified 37C/5% CO2 incubator. Switch to growth medium at first passage.Propagation Method: Aspirate medium, rinse once in DPBS, add 0.25% Trypsin/EDTA and swirl to coat the cell evenly. Add an equal volume of Growth Medium to inactivate Trypsin after 2-3 minutes incubation at 37C. Centrifuge cells at 900 rpm for 4 minutes and resuspend in growth medium. Cell should be passage or fed at least twice a week.Assay Protocol: Harvest cells from culture in growth medium and resuspend in assay medium. 2.2 Dispense 4000 cells/5 uL/well into 1536-well black/clear bottom plates using a Multidrop dispenser. After the cells were incubated at 37C for 5 hours, 23 nL of compounds dissolved in DMSO were transferred to the assay plate by a PinTool resulting in a 217-fold dilution. Incubate the plates for 16 hours at 37C, 5% CO2. Add 1 uL of 6X LiveBLAzer FRET B/G (CCF4-AM) Substrate Mixture to each well using a BioRAPTR dispenser and incubate the plates at room temperature for 2 hours. Measure fluorescence intensity at 460 and 530 nm emission and 405 nm excitation by an Envision detector. Data is expressed as the ratio of 460nm/530nm emissions. Add 4 uL of Cell-titer Glo to each well using BioRAPTR and incubate the plates at room temperature for 2 hours. Measure fluorescence intensity by a VewLux plate reader.

Question: How did the AC50 turn out when `CNC(=O)c1cc(Oc2ccc(NC(=O)Nc3ccc(Cl)c(C(F)(F)F)c3)cc2)ccn1` was run?
Answer: Its AC50 is 6.76 µM (active).

Question: `CCCCCCCCC(CCCCCC)C(=O)O` (stereo not given) was tested. Which outcome did it give?
Answer: The outcome was “inactive”.

Question: With `CC(=O)Nc1ccn(C2COC(COC(=O)c3ccccc3)O2)c(=O)n1` (stereo not given) as the compound, how does the outcome read?
Answer: The outcome was “inactive”.

Question: With `CC1=C(/C=C/C(C)=C/C=C/C(C)=C\C(=O)O)C(C)(C)CCC1` as the compound, how does the outcome read?
Answer: The outcome was “inactive”.

Question: Which outcome does the source give for `OCCN1C[C@H](O)[C@@H](O)[C@H](O)[C@H]1CO` here?
Answer: The outcome was “inactive”.

Question: `CN(C)[C@@H]1C(=O)C(C(=O)NCN2CCCC2)=C(O)[C@@]2(O)C(=O)C3=C(O)c4c(O)cccc4[C@@](C)(O)C3C[C@@H]12` (stereo not given in full) was tested. Which outcome did it give?
Answer: The outcome was “inactive”.

Question: How did the outcome turn out when `CN1C[C@H](C(=O)N[C@]2(C)O[C@@]3(O)[C@@H]4CCCN4C(=O)[C@H](Cc4ccccc4)N3C2=O)C[C@@H]2c3cccc4[nH]cc(c34)C[C@H]21` was run?
Answer: Its outcome is “inactive”.

Question: With `O=C1c2cccc(O)c2C(=O)c2c(O)cccc21` as the compound, how does the outcome read?
Answer: The outcome was “inactive”.

Question: `Cc1cc2c(cc1S(N)(=O)=O)S(=O)(=O)CCC2` was tested. Which outcome did it give?
Answer: The outcome was “inactive”.

Question: How did the outcome turn out when `CCOC(=O)Cn1c(=O)sc2cccc(Cl)c21` was run?
Answer: The outcome was “inactive”.

Question: How did the outcome turn out when `CCCCCCCCCCCCCCCC(=O)NCCO` was run?
Answer: Its outcome is “inactive”.

Question: How did the outcome turn out when `O=C1NC(=O)[C@@]2(CCOc3ccc(F)cc32)N1` was run?
Answer: Its outcome is “inactive”.

Question: `CC1=CC(=O)CC(C)(C)C1=O` was tested. Which outcome did it give?
Answer: The outcome was “inactive”.

Question: `CN1C(=O)OC(C)(C)C1=O` was tested. Which outcome did it give?
Answer: The outcome was “inactive”.

Question: For `Cc1cc(O)cc2c1O[C@](C)(CCC[C@H](C)CCC[C@H](C)CCCC(C)C)CC2`, which outcome is on record?
Answer: The outcome was “inactive”.

Question: Which outcome does the source give for `CC(=O)Nc1ccc(C)cc1` here?
Answer: Its outcome is “inactive”.

Question: For `CC(C)=CCOc1ccc(/C=C/C(=O)c2ccc(OCC=C(C)C)cc2OCC(=O)O)cc1`, which AC50 is on record?
Answer: The AC50 was 9.9 µM (active).

Question: `CC(C)Cn1cnc2c(N)nc3ccccc3c21` was tested. Which outcome did it give?
Answer: The outcome was “inactive”.

Question: For `Cc1cccn2c(=O)c(-c3nnn[nH]3)cnc12`, which outcome is on record?
Answer: Its outcome is “inactive”.

Question: How did the outcome turn out when `O=C(O)C(Cc1cc(I)c(O)c(I)c1)c1ccccc1` (stereo not given) was run?
Answer: Its outcome is “inactive”.

Question: `O=C1NC(=O)C2CC=CCC12` (stereo not given) was tested. Which outcome did it give?
Answer: The outcome was “inactive”.

Question: `N[C@H]1C(O)O[C@H](CO)[C@@H](O)[C@@H]1O` (stereo not given in full) was tested. Which outcome did it give?
Answer: Its outcome is “inactive”.

Question: Which outcome does the source give for `O=C(O)c1cccc(/C=C2/C[C@@H]3[C@@H](/C=C/[C@@H](O)C4CCCCC4)[C@H](O)C[C@@H]3O2)c1` here?
Answer: The outcome was “inactive”.

Question: With `OCC=CCO` as the compound, how does the outcome read?
Answer: The outcome was “inactive”.

Question: Which outcome does the source give for `CCCN(CCC)CCc1cccc2c1CC(=O)N2` here?
Answer: The outcome was “inactive”.

Question: With `CC1=C2[C@H](/C=C(\C)C(=O)O)CC[C@@H](C)[C@H]2CC1` as the compound, how does the outcome read?
Answer: The outcome was “inactive”.

Question: With `CC(=O)NCCCS(=O)(=O)O` as the compound, how does the outcome read?
Answer: The outcome was “inactive”.

Question: How did the outcome turn out when `COc1ccccc1N1CCN(CC(O)COc2cccc3ccccc23)CC1` (stereo not given) was run?
Answer: Its outcome is “inactive”.

Question: For `CCCN(CCC)C(=O)C(CCC(=O)OCCCN1CCN(CCOC(=O)Cc2c(C)n(C(=O)c3ccc(Cl)cc3)c3ccc(OC)cc23)CC1)NC(=O)c1ccccc1` (stereo not given), which outcome is on record?
Answer: Its outcome is “inactive”.

Question: How did the AC50 turn out when `Cc1nc(Nc2ncc(C(=O)Nc3c(C)cccc3Cl)s2)cc(N2CCN(CCO)CC2)n1` was run?
Answer: The AC50 was 32.7 µM (active).

Question: How did the outcome turn out when `c1ccc2c(c1)CCc1ccccc1N2` was run?
Answer: Its outcome is “inactive”.

Question: With `CC1C(=O)CC2C3(C)CCC2(C(C)C(=O)O)C(=O)C13` (stereo not given) as the compound, how does the outcome read?
Answer: The outcome was “inactive”.

Question: How did the outcome turn out when `Cc1cccc(Nc2ccncc2S(=O)(=O)NC(=O)NC(C)C)c1` was run?
Answer: Its outcome is “inactive”.

Question: Which outcome does the source give for `CCCOC(=O)C(C)O` (stereo not given) here?
Answer: The outcome was “inactive”.

Question: Which outcome does the source give for `CC(=C(CCOC(=O)C(C)C)SSC(CCOC(=O)C(C)C)=C(C)N(C=O)Cc1cnc(C)nc1N)N(C=O)Cc1cnc(C)nc1N` here?
Answer: Its outcome is “inactive”.

Question: How did the AC50 turn out when `N=C1N=C(N)c2cc3ccccc3cc21` was run?
Answer: The AC50 was 15 µM (active).

Question: For `O=Cc1ccc(Cl)cc1`, which outcome is on record?
Answer: The outcome was “inactive”.

Question: For `CCCCCCCCCC/C=C/C1CC(=O)OC1=O` (stereo not given), which outcome is on record?
Answer: Its outcome is “inactive”.

Question: `O=C1CCC(c2ccccc2)(C2CCN(Cc3ccccc3)CC2)C(=O)N1` (stereo not given) was tested. Which outcome did it give?
Answer: Its outcome is “inactive”.

Question: Which outcome does the source give for `O[C@@H]([C@H](O)[C@H](O)CBr)[C@H](O)CBr` here?
Answer: The outcome was “inactive”.
